This note sets out measurements from PubChem BioAssay AID1851 (National Center for Advancing Translational Sciences (NCATS), 2009).

The campaign covered roughly 16,000 compounds. About 5,800 (36%) were called active. Not shown: some 23% with an inconclusive outcome. The list shows a part of the results. Values without a mark were called inactive. Calls follow the shape of the dose curve; as a rule, active = well fitted curve in the direction sought with a large enough effect; inconclusive = small, poorly fitted or top-dose-only effect, or effect the other way; inactive = no such curve, though single readings can be large or run the other way.
% is scaled to controls: 0 for no effect and ±100 for the full control effect.

The target of this experiment is Cytochrome P450 2C19 (Homo sapiens) (UniProt P33261). Description: Cytochrome panel assay with activity outcomes. Conditions: recombinant CYP, pro-luciferin dealkylation, luminescence, p450-cyp2c19; series mostly up to 57.1 µM; activity, negative = inhibition: at the top concentration.
Cytochrome P450 2C19 (Homo sapiens), sequence (P33261 whole entry, looked up): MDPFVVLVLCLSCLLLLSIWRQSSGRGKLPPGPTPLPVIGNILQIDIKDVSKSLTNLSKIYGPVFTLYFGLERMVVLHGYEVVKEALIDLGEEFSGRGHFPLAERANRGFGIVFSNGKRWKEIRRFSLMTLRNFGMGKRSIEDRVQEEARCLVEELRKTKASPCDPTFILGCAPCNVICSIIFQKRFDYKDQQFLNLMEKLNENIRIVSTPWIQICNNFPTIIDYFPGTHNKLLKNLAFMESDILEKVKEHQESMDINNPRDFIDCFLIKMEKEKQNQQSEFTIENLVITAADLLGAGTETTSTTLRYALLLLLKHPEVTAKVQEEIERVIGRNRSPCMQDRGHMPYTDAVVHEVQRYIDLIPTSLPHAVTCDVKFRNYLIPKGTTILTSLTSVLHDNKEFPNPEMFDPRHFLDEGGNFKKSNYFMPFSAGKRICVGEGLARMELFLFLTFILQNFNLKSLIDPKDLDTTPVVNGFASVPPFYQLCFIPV
For the compound `CSc1nsc(SCc2ccc(Cl)cc2)n1`, the AC50 was 0.447 µM (active).
On to `CN(C)c1ccc(-c2cncnc2NCCc2cnc[nH]2)cc1`, for which the AC50 is 0.0794 µM (active).
For the compound `C=CCn1c(SCc2ccc3c(c2)OCO3)nc2scc(-c3ccco3)c2c1=O`, the AC50 was 1.41 µM (active).
Same read-out and setting: next, `COc1ccccc1-c1ccc2ncnc(N(C)C)c2c1`: 0.501 µM (active); `O=C(c1cccc(F)c1)N1CCC2(CC1)CN(c1ccncc1)C2`: 3.16 µM (active).
For the compound `COC(=O)[C@@H]1CC[C@H](C)[C@@H](c2ccc(C)cc2)N1C(=O)c1ccc(/C=N\O[C@@H]2O[C@H](COC(C)=O)[C@H](OC(C)=O)[C@H](OC(C)=O)[C@H]2OC(C)=O)cc1`, the activity, negative = inhibition was -28.1% [at 11.4 µM].
`Nc1ncnc2c1ncn2[C@H]1O[C@@H](C(=O)OCCO)[C@@H](O)[C@H]1O`: the activity, negative = inhibition is 4.2% [at 11.4 µM].
Turning to `COCCn1c(Cc2ccccc2)nnc1SCc1nc2ccccc2c(=O)[nH]1`, the “activity, negative = inhibition” value was 56%.
Still for that read-out and setting: next, `COc1ccccc1-c1nc(NCCNC(C)=O)c2ccccc2n1`: -0.29%; `N=c1n(-c2ccccc2)c(O)cc(=O)n1-c1ccccc1`: -21.2%.
On to `N=C1SCC(=O)N1c1nc(-c2ccccc2)cs1`, for which the “activity, negative = inhibition” value is -7.37%.
For `O=[N+]([O-])c1nccn1C[C@H](O)CN1CCCCC1`, the activity, negative = inhibition is 22.6% [at 11.4 µM].
On to `COC(=O)[C@@]1(Cc2ccccc2)[C@H]2c3cc(C(=O)N4CCCC4)n(C)c3C[C@H]2CN1C(=O)c1ccccc1`, for which the AC50 is 3.98 µM (active).
On the same count and under the same terms, next, `COC(=O)c1ccc(Oc2nc(N(C)C)nc(N3CCOCC3)n2)cc1`: 14.1 µM (active); `Cc1ccccc1-c1cc(-c2ccccc2O)on1`: 4.47 µM (active).
As for `Clc1ccc(Cn2c(CN3CCCC3)nc3ccccc32)cc1`, the AC50 was 0.2 µM (active).
Take `CC(C)(C)C(=O)NC(Nc1cccc2cccnc12)C(Cl)(Cl)Cl` (stereo not drawn): the AC50 is 0.794 µM (active).
Same read-out and setting: next, `Cc1cccc(OC2(c3ccccc3)OC(=O)c3ccccc32)c1C` (stereo not drawn): 2.51 µM (active); `Cc1cc(C)c(S(=O)(=O)N2CCN(c3ccc([N+](=O)[O-])c(NCC4CCCO4)c3)CC2)c(C)c1` (stereo not drawn): 3.16 µM (active).
For the compound `CCN=C1NN=C(c2ccc(C)cc2)CS1`, the half-maximal activity concentration (AC50) was 10 µM (active).
With `O=C(Nc1cccc(NC(=O)c2ccc(-c3cccc(Br)c3)o2)c1)c1ccco1`, the AC50 is 2.51 µM (active).
On the same count and under the same terms, next, `CCOc1ccc(NC(=O)c2oc3ccccc3c2NC(=O)CC)cc1`: 2.24 µM (active).
`Cc1nn(C(C)C(=O)Nc2sc3c(c2C#N)CCCC3)c(C)c1[N+](=O)[O-]` (stereo not drawn): the AC50 is 10 µM (active).
For the compound `CC(=O)Nc1ccc2c(c1)/C(=C/c1ccc([N+](C)(C)C)cc1)c1ccccc1-2`, the activity, negative = inhibition was -19.5% [at 11.4 µM].
On to `C=CCNc1nc(-c2ccc(Cl)cc2)cs1`, for which the AC50 is 3.16 µM (active).
`COCCn1c(=O)c(-c2cn(C)c3ccccc23)nc2cnc(N3CCNCC3)nc21`: the “activity, negative = inhibition” value was -24.4%.
`COC(=O)/C(=C\C(=O)c1ccccc1)Nc1cccc(C(F)(F)F)c1`: the AC50 was 5.01 µM (active).
On the same count and under the same terms, to `CC(=O)Nc1cccc(C(=O)OCc2ccc(C(=O)Oc3ccc(Cl)cc3)cc2)c1` belongs 4.47 µM (active); to `COc1ccccc1CNc1ncncc1-c1cccc(C#N)c1`, 3.16 µM (active).
As for `Fc1cccc(F)c1C(Nc1nncs1)Nc1nncs1`, the activity, negative = inhibition is 7.56% [at 11.4 µM].
For the compound `CC1(C)O[C@@H]2O[C@H]([C@@H]3COC(C)(C)O3)[C@H](N)[C@H]2O1`, the activity, negative = inhibition is 14.5% [at 11.4 µM].
Consider `CCCCc1ccc(-c2csc(/C(C#N)=C/c3ccc(C)o3)n2)cc1`, for which the AC50 is 5.62 µM (active).
Regarding `O=C(NCc1ccccc1)c1cccc(COc2cccc(Cl)c2)c1`, the AC50 was 7.08 µM (active).
Take `COc1ncc2nc(C)c(=O)n(CCc3ccccc3)c2n1`: the AC50 is 25.1 µM (active).
As to `CCSc1nc2sc3c(c2c(=O)[nH]1)CC(C)(CC)OC3` (stereo not drawn), the “activity, negative = inhibition” value was -6.25%.
Still for that read-out and setting: to `O=C(O)[C@@H]1[C@@H](C(=O)Nc2ncccn2)[C@@H]2C=C[C@@H]1O2` belongs 0.77% [at 11.4 µM].
`COc1ccc(/C=C/C(=O)Oc2cccc(/C=N/NC(=O)COc3c(C)cccc3C)c2)cc1`: the “activity, negative = inhibition” value is -25%.
On the same count and under the same terms, to `C=CC[C@@H]1C=C[C@H](O/N=C\[C@@H](C)[C@H](OCc2ccccc2)C(C)C)[C@H](CO)O1` belongs -27.4% [at 11.4 µM].
In the case of `CCc1nn(C)c(-c2n[nH]c(=S)n2N)c1Cl`, the “activity, negative = inhibition” value is -20.1%.
`CCOC(=O)N1CCN(C(=O)C(C)SCc2ccccc2)CC1` (stereo not drawn): the “activity, negative = inhibition” value was -27.1%.
On to `O=CN1CCN(C[C@H](O)CN2CCCCC2)CC1`, for which the “activity, negative = inhibition” value was 10.2% [at 11.4 µM].
As to `COc1cc(NC(=O)c2cc(Cl)ccc2Cl)ccc1-c1cc2ccccc2oc1=O`, the half-maximal activity concentration (AC50) is 0.794 µM (active).
On the same count and under the same terms, next, `CCOC(=O)c1sc(C)c(C(=O)NCC(C)(C)CN(C)C)c1N`: 28.2 µM (active).
For the compound `c1cc(-c2sc(-c3ccncc3)c(-c3ccncc3)c2-c2ccncc2)ccn1`, the AC50 is 1.58 µM (active).
In the case of `O=C1NC(=O)[C@@](Cc2ccccc2)(c2cccnc2)N1`, the activity, negative = inhibition is 27.6% [at 11.4 µM].
Turning to `O[C@H](CN1CCN(c2cccc(Cl)c2)CC1)C(c1ccccc1)c1ccccc1`, the “activity, negative = inhibition” value was -35.5%.
Consider `COc1cccc([C@@H]2Oc3ccc(OC)cc3/C(=N/OC[C@@H](O)COCc3ccco3)[C@@H]2O)c1`, for which the AC50 was 1.58 µM (active).
As for `COc1ccc(/C=N/NC(=O)c2ccccc2)cc1CN1CCN(c2ccc(F)cc2)CC1`, the AC50 is 17.8 µM (active).

The AC50 is the midpoint of the concentration-response curve, whichever way the signal moves.
